Assay results: PubChem BioAssay (EPA / NIEHS)
A structure can be active in one record and inactive in another. The source made the active and inactive calls. The calls were made as follows: active = hit-call score of the fitted dose curve at least 0.9, where 1 is the maximum; inactive = score below 0.9.

Tests used:
[1] = biological target: Transcription factor E2F1 (Homo sapiens) (UniProt Q01094); experiment: ATG_E2F_CIS: Attagene CIS-FACTORIAL HepG2 Assay for human E2F Transcription Factor 1 (AID 2282935); settings: HepG2 Attagene cis-reporter, E2F reporter RNA transcripts; actives raise or lower the signal
In short: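 In this cis-factorial format, endogenous factor activity drives transfected reporters in HepG2; transcripts collected at 24 h are quantified by fluorescence after RT-PCR and capillary separation.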

[2] = ATG_E_Box_CIS: Attagene CIS-FACTORIAL HepG2 Assay for human Enhancer Box (E-box) (AID 2282936); settings: HepG2 E-box cis-reporter transcription, actives raise or lower the signal
In short: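 Measured 24 h post-dosing in HepG2 cells transfected with multiple cis-regulated reporter units, signal being reporter mRNA induction detected by fluorescent RT-PCR with capillary electrophoresis; gain or loss fitted against DMSO.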

[3] = ATG_M_61_CIS: Attagene CIS-FACTORIAL HepG2 Assay for M61 Transcription Factor (Internal Marker) (AID 2282937); settings: HepG2 Attagene CIS-FACTORIAL M61 internal marker reporter; actives raise or lower the signal
In short: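 Using transiently transfected HepG2 liver cells, reporter transcript levels were assessed 24 h post-dosing by RT-PCR and capillary electrophoresis. Changes in either direction were fitted relative to DMSO controls.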

[4] = ATG_EGR_CIS: Attagene CIS-FACTORIAL HepG2 Assay for human Early Growth Response 1 (EGR1) (AID 2282938); settings: HepG2 Attagene CIS-FACTORIAL EGR reporter mRNA; actives raise or lower the signal
In short: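 Fluorescent capillary-electrophoresis signal of reporter cDNA fragments serves as read-out. HepG2 cells bear transiently transfected cis-promoter reporter units and are exposed 24 h; gain- or loss-of-signal is fitted against DMSO.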

[5] = ATG_M_19_CIS: Attagene CIS-FACTORIAL HepG2 Assay for M19 Transcription Factor (Internal Marker) (AID 2282939); settings: HepG2 Attagene CIS-FACTORIAL M19 internal marker reporter; actives raise or lower the signal
In short: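 Following a 24 h exposure, RNA from transfected HepG2 cells was reverse-transcribed, PCR-amplified with reporter-specific primers, end-labelled with 6-FAM and HpaI-digested before capillary separation. Values represent gain or loss versus DMSO.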

[6] = ATG_ERE_CIS: Attagene CIS-FACTORIAL HepG2 Assay for Estrogen Response Element (ERE) (AID 2282940); settings: HepG2 ERE cis-reporter, Attagene RNA transcript; actives raise or lower the signal
In short: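 HepG2, transient cis-reporter units, 24 h exposure. RNA isolated, oligo(dT) RT, reporter-specific PCR, FAM extension, HpaI cut, CE detection. Gain/loss-of-signal vs DMSO.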

[7] = biological target: Hepatocyte nuclear factor 3-beta (Homo sapiens) (UniProt Q9Y261); experiment: ATG_FoxA2_CIS: Attagene CIS-FACTORIAL HepG2 Assay for human Forkhead box A2 (FOXA2) (AID 2282942); settings: HepG2 cis-reporter transcription factor activity, 24 h; actives raise or lower the signal
In short: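 Fluorescence signal of reporter cDNA fragments, separated by capillary electrophoresis, reflects endogenous transcription factor activity in transfected HepG2 after 24 h. Both increases and decreases fitted against DMSO.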

[8] = ATG_FoxO_CIS: Attagene CIS-FACTORIAL HepG2 Assay for human Forkhead box O (FoxO) (AID 2282943); settings: HepG2 Attagene cis-reporter, FoxO element, mRNA; actives raise or lower the signal
In short: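 24 h chemical exposure, HepG2 with transient cis-MRTU transfection. RNA extraction, oligo(dT) RT, reporter-specific PCR, primer-extension labelling, HpaI digestion, CE fragment analysis; bidirectional fit, DMSO baseline.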

[9] = ATG_GATA_CIS: Attagene CIS-FACTORIAL HepG2 Assay for human GATA Binding Protein (AID 2282944); settings: HepG2 GATA cis-element reporter, Attagene multiplex mRNA; actives raise or lower the signal
In short: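 DMSO serves as negative control and baseline for bidirectional fitting of reporter mRNA changes. HepG2 cells bearing transiently transfected cis-promoter reporters were exposed 24 h; transcripts detected via RT-PCR and capillary electrophoresis.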

[10] = ATG_GLI_CIS: Attagene CIS-FACTORIAL HepG2 Assay for human Zinc Finger Protein GLI1 (AID 2282945); settings: HepG2, Attagene cis-factorial reporter mRNA, GLI element; actives raise or lower the signal
In short: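 HepG2 cells transiently transfected with cis-promoter multiplexed reporter units report endogenous transcription factor activity. After 24 h chemical exposure, reporter mRNA was quantified by RT-PCR, 6-FAM labelling, HpaI digestion and capillary electrophoresis, with bidirectional fitting against DMSO.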

[11] = biological target: Bile acid receptor (Homo sapiens) (UniProt Q96RI1); experiment: ATG_IR1_CIS: Attagene CIS-FACTORIAL HepG2 Assay for human Nuclear Receptor Subfamily 1 Group H Member 4 (NR1H4), IR1 submotif (AID 2282946); settings: IR1 reporter transcription, actives raise or lower the signal
In short: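 Readout: reporter transcript levels by RT-PCR with fluorescent capillary electrophoresis, from HepG2 cells transiently transfected with multiplexed cis-regulated reporters and dosed 24 h. Gain- or loss-of-signal fitted versus DMSO negative control.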

[12] = ATG_GRE_CIS: Attagene CIS-FACTORIAL HepG2 Assay for human Glucocorticoid Response Elements (GRE) (AID 2282947); settings: HepG2 GRE cis-reporter, Attagene multiplex mRNA; actives raise or lower the signal
In short: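 HepG2, transient cis-reporter transfection, 24 h. Reporter mRNA: RT-PCR then CE, fluorescence. Fit both directions vs DMSO.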

[13] = ATG_ISRE_CIS: Attagene CIS-FACTORIAL HepG2 Assay for human Interferon Regulatory Factor 1 (IRF1) binding to an Interferon-Stimulated Response Element (ISRE) (AID 2282948); settings: HepG2 ISRE cis-reporter (Attagene), mRNA transcription readout; actives raise or lower the signal
In short: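 Uses HepG2 liver cells transfected with cis-regulated reporters and measures mRNA 24 h post-dosing through RT-PCR, primer-extension labelling and capillary electrophoresis, with DMSO as negative control.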

[14] = ATG_M_32_CIS: Attagene CIS-FACTORIAL HepG2 Assay for M32 Transcription Factor (Internal Marker) (AID 2282949); settings: HepG2 Attagene cis-factorial M32 reporter, mRNA; actives raise or lower the signal;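 also: background control marker of the multiplexed CIS panel rather than a real target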
In short: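 Using DMSO as baseline, bidirectional curve fits were applied to reporter mRNA signals. These came from transiently transfected HepG2 cells exposed for 24 h, with RNA analysed by RT-PCR, FAM primer extension, HpaI digestion and CE.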

[15] = ATG_M_06_CIS: Attagene CIS-FACTORIAL HepG2 Assay for M06 Transcription Factor (Internal Marker) (AID 2282950); settings: HepG2 Attagene CIS-FACTORIAL M06 internal marker reporter; actives raise or lower the signal
In short: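 Fluorescence-labelled RT-PCR products from cis-promoter reporter units, cut with HpaI and resolved by capillary electrophoresis, give the signal. Cells are human HepG2, dosed for 24 h. Serves as background control, fitted relative to DMSO.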

[16] = biological target: Hepatocyte nuclear factor 6 (Homo sapiens) (UniProt Q9UBC0); experiment: ATG_HNF6_CIS: Attagene CIS-FACTORIAL HepG2 Assay for human Hepatocyte Nuclear Factor 6 (HNF6) (AID 2282952); settings: HepG2 Attagene cis-factorial HNF6 reporter transcription; actives raise or lower the signal
In short: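 Using cis-element reporters in HepG2 liver cells, the assay tracks endogenous factor-driven transcription 24 h post-dosing. Signal comes from 6-FAM-labelled, HpaI-digested RT-PCR fragments, with gain or loss scored against DMSO.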

[17] = biological target: Heat shock factor protein 1 (Homo sapiens) (UniProt Q00613); experiment: ATG_HSE_CIS: Attagene CIS-FACTORIAL HepG2 Assay for human Heat Shock Transcription Factor 1 (HSE) (AID 2282953); settings: HepG2 HSE cis-reporter, Attagene RNA transcription; actives raise or lower the signal
In short: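 After a 24 h incubation with test chemical, transfected HepG2 cells were harvested for RNA; reporter transcripts were measured by RT-PCR and capillary electrophoresis. Values reflect gain or loss of signal relative to DMSO.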

[18] = ATG_MRE_CIS: Attagene CIS-FACTORIAL HepG2 Assay for human Metal Responsive Element (MRE) (AID 2282954); settings: HepG2 MRE cis-reporter transcription, Attagene multiplex; actives raise or lower the signal
In short: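 Readout: capillary electrophoresis of 6-FAM-labelled, HpaI-digested RT-PCR reporter products. System: HepG2 cells carrying transient multiplexed cis reporters, dosed 24 h. Analysis: bidirectional fit, DMSO baseline.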

[19] = biological target: Hypoxia-inducible factor 1-alpha (Homo sapiens) (UniProt Q16665); experiment: ATG_HIF1a_CIS: Attagene CIS-FACTORIAL HepG2 Assay for human Hypoxia Inducible Factor 1 (HIF1A) (AID 2282951); settings: HepG2 Attagene cis-factorial HIF1a reporter transcription; actives raise or lower the signal
In short: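 Endogenous-TF cis reporter readout, human HepG2 cells, 24 h incubation; mRNA detected via RT-PCR and capillary electrophoresis fluorescence; DMSO-normalised bidirectional fitting.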

[20] = ATG_Ets_CIS: Attagene CIS-FACTORIAL HepG2 Assay for human Erythroblast Transformation Specific (ETS) (AID 2282941); settings: HepG2 ETS cis-reporter transcription, actives raise or lower the signal
In short: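 Bidirectional fit versus DMSO of reporter mRNA signal, detected by RT-PCR and capillary electrophoresis in HepG2 cells transiently transfected with cis-element reporters and dosed 24 h.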

Measured: AC50

Chain of Hepatocyte nuclear factor 3-beta (Homo sapiens) (Q9Y261 whole entry, looked up, the tested form may be a part): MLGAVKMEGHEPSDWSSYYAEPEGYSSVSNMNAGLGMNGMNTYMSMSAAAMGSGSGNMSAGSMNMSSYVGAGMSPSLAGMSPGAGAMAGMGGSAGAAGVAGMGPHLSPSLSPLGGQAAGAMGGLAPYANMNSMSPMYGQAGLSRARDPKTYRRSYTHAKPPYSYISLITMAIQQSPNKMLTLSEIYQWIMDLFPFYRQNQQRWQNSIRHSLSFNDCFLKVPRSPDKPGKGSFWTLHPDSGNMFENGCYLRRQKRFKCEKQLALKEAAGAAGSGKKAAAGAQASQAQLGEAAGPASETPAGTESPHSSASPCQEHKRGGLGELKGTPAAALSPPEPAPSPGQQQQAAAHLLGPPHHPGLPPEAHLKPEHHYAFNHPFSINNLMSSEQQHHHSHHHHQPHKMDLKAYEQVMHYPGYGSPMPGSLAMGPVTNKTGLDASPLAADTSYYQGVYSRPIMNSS
Chain of Heat shock factor protein 1 (Homo sapiens) (Q00613 whole entry, looked up): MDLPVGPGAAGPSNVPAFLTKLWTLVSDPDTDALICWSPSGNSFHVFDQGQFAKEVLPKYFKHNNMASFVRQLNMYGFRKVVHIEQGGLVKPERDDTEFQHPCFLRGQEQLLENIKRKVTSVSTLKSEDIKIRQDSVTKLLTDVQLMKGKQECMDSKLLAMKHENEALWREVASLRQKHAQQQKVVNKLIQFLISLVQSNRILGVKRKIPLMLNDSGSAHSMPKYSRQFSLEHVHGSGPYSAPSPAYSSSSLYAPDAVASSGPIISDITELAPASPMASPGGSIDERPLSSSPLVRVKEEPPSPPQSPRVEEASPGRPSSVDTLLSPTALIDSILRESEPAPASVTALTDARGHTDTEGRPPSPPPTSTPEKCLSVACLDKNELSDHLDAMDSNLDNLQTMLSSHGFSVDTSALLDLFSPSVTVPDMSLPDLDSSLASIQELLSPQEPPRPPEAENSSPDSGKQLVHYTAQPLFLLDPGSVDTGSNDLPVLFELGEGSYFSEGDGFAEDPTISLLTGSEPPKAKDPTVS
Chain of Transcription factor E2F1 (Homo sapiens) (Q01094 whole entry, looked up): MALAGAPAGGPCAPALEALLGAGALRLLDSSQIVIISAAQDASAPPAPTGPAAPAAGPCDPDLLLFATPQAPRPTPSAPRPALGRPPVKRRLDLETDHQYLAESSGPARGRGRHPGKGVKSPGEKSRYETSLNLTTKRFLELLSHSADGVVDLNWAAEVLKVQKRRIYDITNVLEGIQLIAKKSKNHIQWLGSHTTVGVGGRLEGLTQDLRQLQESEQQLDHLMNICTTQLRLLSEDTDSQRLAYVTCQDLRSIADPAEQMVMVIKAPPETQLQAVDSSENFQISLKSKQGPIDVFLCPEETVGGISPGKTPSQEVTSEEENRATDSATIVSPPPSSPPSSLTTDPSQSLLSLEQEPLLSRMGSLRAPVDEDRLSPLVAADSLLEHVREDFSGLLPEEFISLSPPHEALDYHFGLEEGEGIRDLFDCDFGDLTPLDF
Chain of Bile acid receptor (Homo sapiens) (Q96RI1 whole entry, looked up): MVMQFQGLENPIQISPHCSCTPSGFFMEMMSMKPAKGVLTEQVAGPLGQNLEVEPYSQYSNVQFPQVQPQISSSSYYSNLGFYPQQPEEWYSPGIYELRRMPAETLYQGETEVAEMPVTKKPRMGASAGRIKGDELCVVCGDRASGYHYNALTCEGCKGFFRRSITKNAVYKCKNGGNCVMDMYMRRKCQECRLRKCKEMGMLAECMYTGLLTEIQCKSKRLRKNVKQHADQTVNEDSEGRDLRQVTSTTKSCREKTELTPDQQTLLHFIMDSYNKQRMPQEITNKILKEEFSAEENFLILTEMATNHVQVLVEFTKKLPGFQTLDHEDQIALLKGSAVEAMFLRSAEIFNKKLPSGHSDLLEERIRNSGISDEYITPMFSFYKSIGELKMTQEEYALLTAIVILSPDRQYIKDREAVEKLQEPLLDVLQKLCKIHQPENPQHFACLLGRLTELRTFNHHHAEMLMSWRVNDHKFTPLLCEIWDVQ
Chain of Hepatocyte nuclear factor 6 (Homo sapiens) (Q9UBC0 whole entry, looked up, the tested form may be a part): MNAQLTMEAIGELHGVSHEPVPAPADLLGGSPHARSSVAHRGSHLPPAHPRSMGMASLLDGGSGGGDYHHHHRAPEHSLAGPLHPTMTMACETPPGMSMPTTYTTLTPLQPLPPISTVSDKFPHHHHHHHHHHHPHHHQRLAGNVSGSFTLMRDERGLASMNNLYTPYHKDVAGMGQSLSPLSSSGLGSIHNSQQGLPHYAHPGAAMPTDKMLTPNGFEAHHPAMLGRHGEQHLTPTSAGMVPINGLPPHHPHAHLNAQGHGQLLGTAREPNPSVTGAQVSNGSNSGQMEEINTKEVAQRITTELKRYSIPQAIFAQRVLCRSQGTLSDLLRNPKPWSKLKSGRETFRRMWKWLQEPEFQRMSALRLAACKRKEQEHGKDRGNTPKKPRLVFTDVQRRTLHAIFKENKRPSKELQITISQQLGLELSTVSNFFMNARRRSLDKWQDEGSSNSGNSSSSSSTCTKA
Chain of Hypoxia-inducible factor 1-alpha (Homo sapiens) (Q16665 whole entry, looked up): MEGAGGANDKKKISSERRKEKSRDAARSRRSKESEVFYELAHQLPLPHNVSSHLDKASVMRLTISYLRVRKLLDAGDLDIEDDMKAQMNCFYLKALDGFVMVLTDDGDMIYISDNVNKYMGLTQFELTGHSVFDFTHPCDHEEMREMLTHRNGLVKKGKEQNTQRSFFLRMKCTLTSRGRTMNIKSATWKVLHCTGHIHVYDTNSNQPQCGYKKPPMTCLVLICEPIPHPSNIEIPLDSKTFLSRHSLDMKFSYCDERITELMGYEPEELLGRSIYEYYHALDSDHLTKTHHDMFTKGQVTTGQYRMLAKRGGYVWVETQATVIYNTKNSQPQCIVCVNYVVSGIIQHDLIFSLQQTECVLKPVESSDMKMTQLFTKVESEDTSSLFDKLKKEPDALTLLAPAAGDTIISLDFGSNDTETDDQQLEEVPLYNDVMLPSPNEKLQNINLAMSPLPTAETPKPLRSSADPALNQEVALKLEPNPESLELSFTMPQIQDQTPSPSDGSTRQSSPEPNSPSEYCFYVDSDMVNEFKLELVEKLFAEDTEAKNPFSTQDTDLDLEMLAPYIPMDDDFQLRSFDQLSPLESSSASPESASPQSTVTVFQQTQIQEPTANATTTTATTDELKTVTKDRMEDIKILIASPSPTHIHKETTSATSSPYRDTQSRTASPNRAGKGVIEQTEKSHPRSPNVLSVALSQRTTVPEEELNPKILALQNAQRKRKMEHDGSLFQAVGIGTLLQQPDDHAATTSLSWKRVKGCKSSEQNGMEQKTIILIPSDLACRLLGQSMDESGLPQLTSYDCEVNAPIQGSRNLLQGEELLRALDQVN

CC(C)(C)C(O)/C(=C\c1ccc(Cl)cc1Cl)n1cncn1 (stereo not given)
active: [18] 5 µM
not listed: [19] | [20]
inactive: all other assays above

CNC(=O)Oc1cccc(N=CN(C)C)c1
active: [6] 91.4 µM | [8] 70.8 µM | [9] 33.6 µM | [18] 72.1 µM
not listed: [12] | [19] | [20]
inactive: all other assays above

O=[N+]([O-])c1c(Cl)c(Cl)c(Cl)c(Cl)c1Cl
active: [4] 90.8 µM | [6] 12.9 µM | [17] 80.8 µM | [18] 50 µM
not listed: [11] | [19] | [20]
inactive: all other assays above

CC[C@H](C)[C@H]1O[C@]2(C=C[C@@H]1C)C[C@@H]1C[C@@H](C/C=C(\C)[C@@H](O[C@H]3C[C@H](OC)[C@@H](O[C@H]4C[C@H](OC)[C@@H](O)[C@H](C)O4)[C@H](C)O3)[C@@H](C)/C=C/C=C3\CO[C@@H]4[C@H](O)C(C)=C[C@@H](C(=O)O1)[C@]34O)O2 (tested in a mixture with another compound)
not listed: [11] | [20]
inactive: all other assays above

N#CN
not listed: [11] | [20]
inactive: all other assays above

CCCN(CCOc1c(Cl)cc(Cl)cc1Cl)C(=O)n1ccnc1
inactive: [1] | [2] | [3] | [4] | [5] | [20] | [7] | [8] | [9] | [10] | [11] | [12] | [13] | [14] | [15] | [16] | [17] | [18]
active: [17] 2.61 µM | [18] 18.6 µM

O=C(NC(=O)c1c(F)cccc1F)Nc1ccc(OC(F)(F)C(F)OC(F)(F)F)c(Cl)c1 (stereo not given)
not listed: [11] | [20]
inactive: all other assays above

CNC(=O)CSP(=S)(OC)OC
not listed: [11] | [12] | [20]
inactive: all other assays above

CCCN(CCC)c1c([N+](=O)[O-])cc(C(F)(F)F)cc1[N+](=O)[O-]
not listed: [12] | [19] | [20]
inactive: all other assays above

O=C(O)C(F)(F)C(F)(F)C(F)(F)C(F)(F)C(F)(F)C(F)(F)C(F)(F)F
not listed: [6] | [11] | [12] | [17]
inactive: all other assays above

Cc1[nH]c(=O)n(C(C)(C)C)c(=O)c1Cl
active: [18] 50 µM
not listed: [12] | [19] | [20]
inactive: all other assays above

C#CCN1C(=O)COc2cc(F)c(N3C(=O)C4=C(CCCC4)C3=O)cc21
not listed: [11] | [19] | [20]
inactive: all other assays above

COP(=S)(OC)Oc1ccc(SC)c(C)c1
active: [6] 17.7 µM
not listed: [11] | [19] | [20]
inactive: all other assays above

COC(=O)c1ccccc1S(=O)(=O)NC(=O)Nc1nc(C)nc(OC)n1
active: [8] 75.5 µM
inactive: [1] | [2] | [3] | [4] | [5] | [20] | [7] | [8] | [9] | [10] | [11] | [13] | [14] | [15] | [16] | [17] | [18]
